TROY signal inh: blocks TROY-dependent signaling in reporter cells; actives 0.98% (n = 360,000); inhibition, % at 10 µM; Q293 LMP1-TROYcd NF-kB luciferase reporter, 4 h;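 active means compounds whose plate-normalised and pattern-corrected inhibition of the luciferase reporter signal at the single screening dose is 50% or more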
Peg3 prom inh: reduces Peg3 promoter-driven luciferase expression in HeLa | actives 1.7% (n = 360,000) | inhibition, % at 20 µM | HeLa PEG-Prom luciferase reporter, luminescence, overnight | AID 588405;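 active means inhibition of at least 50% at 20 µM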
TWEAK Fn14 block: TWEAK-Fn14 signaling inhibition. TWEAK-stimulated Fn14 reporter cells, luciferase luminescence, 8 h. inhibition, % at 10 µM. actives 2% (n = 360,000); in the data active means inhibition above about 50%
CF NFkB block: inhibitors of cystic fibrosis induced NF-kB; inhibition, % at 5 µM; actives 0.86% (n = 360,000); KKLEB NF-kB-GFP reporter, PAF-induced, GFP fluorescence overnight;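 active means at least 50% inhibition at 5 µM, scaled per plate between neutral and stimulator controls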;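 further: PAF is a Pseudomonas aeruginosa culture filtrate used as stimulus; plate controls were PAF-stimulated DMSO wells for no effect and unstimulated DMSO wells for full effect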
HIF-2a block: blocks HIF-2a reporter activity; 786-0 RCC cells HIF-2a reporter, luciferase luminescence, overnight; inhibition, % at 18.8 µM; actives 0.72% (n = 360,000);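 active means inhibition of the luminescence signal of 40% or more relative to plate controls, in a single-dose primary screen at 18.75 µM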
KKLEB tox: counter-screen for CF NF-kB inhibitors: cytotoxicity. KKLEB CF airway cells viability, ATPlite luminescence, overnight; active compounds read low; cells stimulated with P. aeruginosa culture filtrate. activity change (cytotoxicity), % at 5 µM. actives 0.36% (n = 360,000);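 active means corrected activity change at or below -50% at 5 µM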
Mdm2 MdmX conf: confirmation of inhibitors of human Mdm2/MdmX interaction, set 2 | actives 99% (n = 740) | inhibition, % at 8 µM | SaOS-2 split-luciferase Mdm2/MdmX complementation, luminescence | shares compounds with HIF-2a block | AID 504601;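 active means mean inhibition of the luminescence signal across two replicates at or above 26 percent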
HIF-2a inh conf: HIF-2a inhibition, single concentration confirmation. 786-0 RCC cells, HIF-2a luciferase reporter luminescence, overnight. actives 56% (n = 1,800). shares compounds with HIF-2a block. inhibition, % at 18.8 µM;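 active means mean inhibition across four replicates of at least 40 percent at the single tested concentration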
HIF-1a cs: inhibits HIF-1a reporter, a counter-screen for HIF-2a inhibitors | AID 651589 | actives 72% (n = 1,800) | shares compounds with HIF-2a block | MiaPaCa-2 HIF-1a luciferase reporter, desferoxamine, overnight | inhibition, % at 18.8 µM;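 active means mean inhibition of the reporter signal across four replicates at the single tested dose of 50% or more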
Starred values were filed as active, the others as inactive; / = no result shown. Compounds with a hit are over-represented: about 4% of the library has one in this group of screens.

SMILES	TROY signal inh	Peg3 prom inh	TWEAK Fn14 block	CF NFkB block	HIF-2a block	KKLEB tox	HIF-2a inh conf	HIF-1a cs	others
N#CC1(NC(=O)COC(=O)c2ccccc2[N+](=O)[O-])CCCCC1	-31	-68	-14	-6	-18	8	/	/
Cc1ccc(CS(=O)(=O)c2ncc(Cl)c(C(=O)Nc3ccc(OC(F)F)cc3)n2)cc1	79*	106*	83*	94*	93*	-100*	/	/	Mdm2 MdmX conf=103*
NC(=O)NC(=O)COC(=O)CCCSc1nc2ccccc2s1	39	18	61*	2	71*	3	83*	62*
O=C(C(O)c1ccc(Br)cc1)N1CCC(Nc2ccc3[nH]ncc3c2)CC1 (stereo not drawn)	-6	12	1	42	25	-39	/	/
COc1ccc(C(NC(=O)c2c(F)c(F)c(F)c(F)c2F)c2ccccc2)cc1 (stereo not drawn)	69*	93*	5	-14	83*	-12	57*	100*
CC(C)NC(=O)/C(C#N)=C/c1cccc(NC(=O)c2ccccc2Cl)c1	20	9	38	25	48*	-18	34	15
O=C(c1cc(-c2ccccc2)nc2ccccc12)N1CCCC1	-11	3	19	27	-7	-7	/	/
CC(=O)Nc1ccc(CN(C)c2c(C)nc3ccc(C(=O)N4CCN(C(C)=O)CC4)cn23)cc1	-21	-7	-16	4	-3	-1	/	/
O=C(NCCCN1CCOCC1)c1cc(-c2ccc(Br)cc2)on1	1	-16	40	-9	58*	-6	19	62*
O=C(CCN1C(=O)/C(=C\c2cccs2)SC1=S)NC1=NCCS1	-20	-1	-5	2	10	-2	/	/
COC(=O)/C(=C\c1cccnc1)NC(=O)c1ccc(OCc2ccccc2)cc1	-27	10	11	0	-14	2	/	/
O=[N+]([O-])c1ccc2nc(Cl)nc(-c3ccccc3)c2c1	-18	20	20	-21	19	6	/	/	Mdm2 MdmX conf=101*
CC(C)c1c(C(=O)Nc2ccccc2)c(-c2ccccc2)c(-c2ccc(F)cc2)n1CC[C@@H](O)C[C@@H](O)CC(=O)O	-9	19	-4	17	40*	-14	27	-34
O=C(N/N=C/c1c(O)ccc2ccccc12)c1ccc(Br)o1	12	49	20	-17	-30	-6	/	/	Mdm2 MdmX conf=90*
Cc1ccc(-c2csc3ncnc(OCC(=O)NC(=O)NCc4ccco4)c23)cc1	7	4	10	-12	-11	6	/	/
C=Cn1c(C(=O)O)ccc1-c1ccc(CC)cc1	31	-46	19	-7	-74	1	/	/
O=c1c2c(nc3cc(-c4ccccc4)[nH]n13)CCS2	21	-1	13	6	13	1	/	/
CCN(CC)CC(=O)c1ccc(-c2ccccc2)cc1	-13	-7	16	-7	46*	12	7	28
COc1cc([N+](=O)[O-])cc(/C=N/NC(=O)C(O)(c2ccccc2)c2ccccc2)c1O	15	15	2	13	12	-7	/	/
CCOC(=O)Cn1cc(/C=C/[N+](=O)[O-])c2ccccc21	18	40	11	-5	77*	-2	60*	22
COc1ccc(N2CCN(C(=O)CCc3ccc(S(=O)(=O)NC(C)C)cc3)CC2)cc1	9	4	14	10	-9	7	/	/
O=C(c1ccc(Cl)cc1)N1N=CCC1(O)c1ccc(Cl)cc1 (stereo not drawn)	15	4	5	3	-1	2	/	/
Cn1cccc1C(=O)OCC(=O)NC1CCS(=O)(=O)C1 (stereo not drawn)	-3	6	-2	-11	11	18	/	/
O=C1C=CC(=O)N1c1ccccc1N1C(=O)C=CC1=O	-5	97*	1	61*	77*	-15	56*	-2

Source: PubChem
